This note sets out measurements from PubChem BioAssay (NCI).

What all share (experiment): NCI-60 one-dose screen, 48 h (100 = growth as untreated, 0 = no growth, -100 = all killed)
Conditions in all cases: 10 µM unless noted

Assay [1] deals with DU-145 prostate.
The test system of assay [2] is K-562 leukemia.
The subject of assay [3] is MALME-3M melanoma.
In assay [4] the test system is MDA-MB-231 breast.
Assay [5] relates to RXF 393 renal.
Assay [6] deals with SF-268 CNS.
In assay [7] the test system is SF-295 CNS.
The subject of assay [8] is SF-539 CNS.
Assay [9] relates to UACC-257 melanoma.
In assay [10] the test system is M14 melanoma.
The subject of assay [11] is HCT-15 colon.
The test system of assay [12] is HT29 colon.
Assay [13] deals with SNB-75 CNS.
Assay [14] relates to SNB-19 CNS.
Assay [15] concerns PC-3 prostate.
For assay [16], the system named is SK-MEL-5 melanoma.
In assay [17] the test system is UACC-62 melanoma.
Assay [18] deals with LOX IMVI melanoma.
Assay [19] deals with SK-MEL-28 melanoma.
In assay [20] the test system is U251 CNS.

Molecules are shown by their SMILES. Compounds without any hit were thinned out: in the full panel of roughly 83,000, 20% have a hit.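 How to read the values: 0–100, growth inhibition (40 = 60% inhibited); 0, no net growth; -100 to 0, cell death (-40 = 40% of starting cells died; -100 = all dead).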 Unmarked numbers belong to inactive results. Activity calls are given as the source filed them. Rule for the calls: active = growth percent below 10; inactive = the rest.

On to `COc1ccc(-c2nc3ccccc3n3cccc23)cc1`, for which the growth is 119% in assay [1]; 96.3% in [2]; 127% in [3]; 97.9% in assay [4]; 135% in assay [5]; 109% in assay [6]. Further, the growth in assay [7] was 114%; in assay [8], 101%; in assay [9], 109%; in assay [10], 100%; in [11] it was 142%; in [12] it was 107%. The growth was 107% in [13]; 140% in [14]; 78.6% in assay [15]; 99% in assay [16]; 88.3% in assay [17]; 90% in assay [18]. The growth in [19] is 111%.

As to `C=C1C(=O)O[C@H]2[C@H]1CC/C(COC(=O)NCc1[nH]nc3ccccc13)=C\CC[C@@]1(C)O[C@@H]21`, the growth in [1] was 12.2%; in assay [2], 2.29% (active); in [3] it was -43% (active); in [4] it was 49.1%; in assay [5], -18.3% (active); in [6] it was 55.2%. The growth in assay [7] was 72.6%; in assay [8], 4.74% (active); in assay [9], 38%; in assay [10], 13.8%; in assay [11], 5.35% (active); in assay [12], -32.6% (active). Also, the growth was 64.9% in [13]; 67.8% in assay [14]; 27.5% in [20]; 25.7% in assay [16]; 16.5% in assay [17]; -17.2% (active) in [18]. Further, in [19], the growth was 30.3%.

Regarding `Cc1ccccc1Nc1n[nH]c(Cc2ccccc2)n1`, the growth in assay [1] was 103%; in assay [2], 72%; in [3], 101%; in assay [4], 110%; in [5] it was 108%; in assay [6], 101%. The growth is 103% in assay [7]; 107% in [8]; 92.7% in assay [9]; 106% in assay [10]; 108% in [11]; 79.1% in [12]. For the same compound, the growth is 93.9% in assay [13]; 97.6% in assay [14]; 94.3% in assay [20]; 93.9% in assay [16]; 98.4% in assay [17]; 95.5% in [18]. Moreover, the growth in assay [19] was 113%.

On to `c1cc2c(cc1-c1cnc3nonc3n1)OCO2`, for which the growth in assay [1] is 103%; in assay [2], 59.3%; in [3], 98.6%; in assay [4], 75.1%; in assay [5], 122%; in [6], 82.9%. The growth in assay [7] was 101%; in [8], 73.2%; in assay [9], 93%; in assay [10], 101%; in assay [11], 57.1%; in assay [12] it was 109%. Further, the growth was 96.8% in assay [13]; 92.6% in [14]; 56.8% in assay [15]; 91.2% in assay [16]; 66% in assay [17]; 84.9% in assay [18]. Moreover, in assay [19], the growth is 104%.

Consider `Cc1nn(-c2cccc(Cl)c2)c(C)c1N=Nc1ccc(Br)cc1`, for which the growth was 101% in assay [1]; 89.2% in [2]; 95.1% in assay [3]; 93.1% in assay [4]; 110% in assay [5]; 96.5% in [6]. The growth in assay [7] was 91.8%; in assay [8], 90.7%; in [9] it was 53.2%; in assay [10], 95.6%; in [11], 94.4%; in assay [12], 74.7%. For the same compound, the growth is 91.9% in assay [13]; 97.9% in [14]; 80.9% in [15]; 97.5% in assay [16]; 81.7% in assay [17]; 101% in [18]. Also, the growth in [19] was 92.3%.

As for `CC(C)CCC(=O)[C@@H](C)[C@H]1[C@@H](OC2OCC(O)C(O)C2NS(C)(=O)=O)C[C@H]2[C@@H]3CC=C4C[C@@H](O)CC[C@]4(C)[C@H]3CC[C@]12C` (some centres not stated), the growth in [1] was 49%; in [2], 2.65% (active); in [3], 8.83% (active); in [4] it was 43.8%; in assay [5], -65.1% (active); in assay [6], 9.17% (active). For the same compound, the growth was -60.9% (active) in assay [7]; -41.2% (active) in [8]; -42.8% (active) in assay [9]; -53.1% (active) in assay [10]; 14% in assay [11]; 19.6% in [12]. Further, the growth was 22.2% in assay [13]; 32.1% in assay [14]; 5.29% (active) in [20]; 7.33% (active) in [16]; -22% (active) in assay [17]; 21.9% in assay [18]. Moreover, in assay [19], the growth is -36.1% (active).

`O=C(CCCCCCN1CC(=O)N2[C@@H](c3ccc(Cl)c(Cl)c3)c3[nH]c4ccccc4c3C[C@H]2C1=O)NO`: the growth in assay [1] was 56.7%; in assay [2], 17.9%; in assay [3] it was 40%; in assay [4], 44.4%; in assay [5] it was 36.5%; in assay [6] it was 74.7%. The growth in assay [7] is 61.8%; in assay [8] it was 52%; in assay [9] it was 65.5%; in assay [10], 50.6%; in assay [11], 92.3%; in [12], 33.8%. For the same compound, the growth in assay [13] was 6.3% (active); in assay [14], 54.3%; in assay [20], 40.5%; in [16] it was 51.3%; in [17], 35.2%; in assay [18], -55.2% (active). Further, the growth in assay [19] was 52.4%.

Consider `COc1cc(-c2nn(C(=O)NCCN3CCN(C)CC3)cc2-c2ccncc2)ccc1Cl`, for which the growth in assay [1] is 87.2%; in assay [2] it was 83.9%; in assay [3], 77.8%; in assay [4], 70.5%; in assay [5], 42.3%; in assay [6], 46.2%. Besides, the growth in assay [7] is 88.2%; in [8], 63.6%; in assay [9], 86.2%; in assay [10] it was 68.9%; in [11] it was 88.7%; in assay [12] it was 47%. Also, the growth in [13] is 42.3%; in assay [14] it was 77.5%; in [15] it was 74.3%; in [16], 62.4%; in assay [17], 57.6%; in assay [18], 85.9%. The growth in assay [19] is 68.1%.
